What follows are compounds tested against Streptavidin (Streptomyces avidinii) (UniProt P22629) (assay: streptavidin binders on small-molecule microarray, primary screen, artefact control for SMM compound annotation, biophysical, 635/667 nm fluorescence (AID 1147;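 also: signal reflects streptavidin binding to arrayed compounds as a control protein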)). Settings: streptavidin binding, higher = more signal.
Chain of Streptavidin (Streptomyces avidinii) (P22629 whole entry, looked up): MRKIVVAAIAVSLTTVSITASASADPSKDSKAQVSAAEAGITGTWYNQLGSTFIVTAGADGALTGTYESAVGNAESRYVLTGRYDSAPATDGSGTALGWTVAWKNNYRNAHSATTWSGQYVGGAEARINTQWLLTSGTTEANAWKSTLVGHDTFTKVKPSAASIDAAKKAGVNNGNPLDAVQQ

| SMILES | composite z-score |
| --- | --- |
| COC(=O)[C@@]1(Cc2ccc(OC)cc2)[C@H]2c3cc(C(=O)N4CCCC4)n(Cc4nc5ccccc5[nH]4)c3C[C@H]2CN1C(=O)c1ccccc1 | 1.78 |
| COc1ccc(NC(=O)O[C@H]2[C@H](OC(=O)c3cc4ccccc4[nH]3)[C@@H](OC(=O)c3cc4ccccc4[nH]3)[C@@H](OC)O[C@@H]2CO)cc1 | -0.342 |
| C=C(CCCC)C(=O)CC[C@@H](OC(C)=O)c1ccc(CO)o1 | -0.918 |
| O=C1[C@H]2C=C(I)[C@H](C[C@@H]2OCCCCO)[C@@]12CO2 | -0.162 |
| COCCCNC(=O)[C@@]1(Cc2ccccc2)N=C(c2ccc(OCCCO)cc2)O[C@H]1c1ccccc1CN=[N+]=[N-] | 0.716 |
| CN(C)CCCCCCNC(=O)[C@@H]1C[C@@H]2C(=O)N3CCC[C@H]3C(=O)N2[C@@H]1c1ccc(O)cc1 | -0.331 |
| COc1ccc([C@H]2C[C@H]3C(Br)=C[C@@]2(CO)C(=O)[C@]32CO2)cc1 | -0.264 |
| C=CCNC(=O)[C@@H]1[C@H]2C(=O)O[C@H](c3ccccc3)[C@H](c3ccccc3)N2[C@H](c2ccc(OCCO)cc2)[C@@]12C(=O)N(C(=O)OCCOC)c1ccc(C#CCNC(N)=O)cc12 | 0.348 |
| CS(=O)(=O)CCOC(=O)C1=CC(CCCO)=CC(c2ccc(CN3CCCC3)cc2)N(Cc2cccc(OC(F)(F)F)c2)C=C1C(=O)OCCS(C)(=O)=O (stereo unspecified) | 0.812 |
| COCCOC(=O)N1C(=O)[C@@]2(c3cc(C#CC4(O)CCCCCC4)ccc31)[C@H](C(=O)Nc1nc3ccccc3s1)[C@H]1C(=O)O[C@H](c3ccccc3)[C@H](c3ccccc3)N1[C@@H]2c1ccc(OCCO)cc1 | 0.587 |
| [N-]=[N+]=Nc1ccccc1C[C@]1(C(=O)NCC(O)CO)N=C(c2ccc(OCCCO)cc2)O[C@H]1c1ccccc1 (stereo partly specified) | 0.204 |
| [N-]=[N+]=NCc1ccccc1C[C@@]1(C(=O)NCC(O)CO)N=C(c2ccc(OCCCO)cc2)O[C@@H]1c1ccccc1 (stereo partly specified) | -0.0302 |
| C=CCN1C(=O)[C@]2(O[C@H](CCO)[C@@H]([Si](C)(C)c3ccc(OC)cc3)[C@@H]2C)c2cc(N(C=O)c3ccccc3)ccc21 | 0.0699 |
| Cc1ccc(S(=O)(=O)N2C[C@@H](C(=O)O)[C@H](Sc3ccccc3)C[C@H]2c2ccccc2)cc1 | 1.26 |
| COC(=O)[C@]1(Cc2ccccc2)N=C(c2ccc(OCCCO)cc2)O[C@@H]1c1ccccc1N=[N+]=[N-] | 0.291 |
| C=CC[C@]1(C(N)=O)N=C(c2ccc(OCCCO)cc2)O[C@H]1c1ccccc1 | 0.186 |
| [N-]=[N+]=Nc1ccccc1[C@H]1OC(c2ccc(OCCCO)cc2)=N[C@@]1(Cc1ccccc1)C(=O)N1CCOCC1 | 2.01 |
| O=C1NC(=O)C2C1C=CC(C(O)c1ccc(-c3ccccc3)s1)N2Nc1ccc(Cl)cc1Cl (stereo unspecified) | 1.34 |

| SMILES | composite z-score |
| --- | --- |
| NCCCCCNC(=O)[C@H]1C[C@H]2C(=O)N3CCC[C@H]3C(=O)N2[C@H]1c1ccc(O)cc1 | 1.23 |
| CC(=O)n1cc(C(O)C2C=CC3C(=O)NC(=O)C3N2Nc2ccccn2)c2ccccc21 (stereo unspecified) | 0.153 |
| CO[C@H]1O[C@H](CO)[C@@H](OC(=O)Nc2cccc(F)c2)[C@H](OC(=O)Nc2ccccc2)[C@H]1OC(=O)Nc1ccccc1 | -0.0985 |
| CO[C@H]1O[C@H](CO)[C@@H](OC(=O)Nc2ccccc2-c2ccccc2)[C@H](OC(=O)Nc2ccccc2-c2ccccc2)[C@@H]1OC(=O)Nc1ccccc1-c1ccccc1 | 1.08 |
| O=C(NCc1ccccc1)[C@@H]1c2ccccc2C(=O)N(C2Cc3ccccc3C2)[C@H]1c1ccc(CO)cc1 | 0.49 |
| O=C1C2C=CC(C(O)c3ccc(-c4ccccc4)s3)N(Nc3ccccc3)C2C(=O)N1c1ccccc1 (stereo unspecified) | 0.908 |
| Cc1c(NC(=O)/C(C#N)=C/c2cccc([N+](=O)[O-])c2)c(=O)n(-c2ccccc2)n1C | 0.891 |
| O=C1C2C=CC(C(O)c3c(F)cccc3Cl)N(Nc3ccccc3F)C2C(=O)N1c1ccccc1 (stereo unspecified) | 0.396 |
| NCCCCCCNC(=O)[C@H]1C[C@H]2C(=O)N[C@@H](Cc3ccccc3)C(=O)N2[C@H]1c1cccc(OCCO)c1 | 1.09 |
| CN(C)CCCC[C@@H]1NC(=O)[C@H]2C[C@@H](C(=O)NCCCCCN)[C@@H](c3cccc(OCCO)c3)N2C1=O | 1.13 |
| O=C(NCCN1CCOCC1)[C@@H]1c2ccccc2C(=O)N(Cc2cc(C(F)(F)F)cc(C(F)(F)F)c2)[C@H]1c1ccc(CO)cc1 | -0.601 |
| COc1ccc([Si](C)(C)[C@@H]2[C@@H](CC(=O)N3Cc4ccccc4C[C@H]3CO)O[C@]3(C(=O)N(Cc4cccc(N5CCC5=O)c4)c4ccccc43)[C@H]2C)cc1 | 0.244 |
| CN1C(=O)C2C=CC(C(O)c3c(F)cccc3Cl)N(NC(=O)OC(C)(C)C)C2C1=O (stereo unspecified) | 1.18 |
| O=C1OCCC/C=C\[C@H]2OC34C=CCN(c5ccc6ccccc6c5)C(=O)[C@H]3N(CCCCCO)C(=O)[C@@H]4C12 (stereo partly specified) | -0.773 |
| COc1ccc([Si](C)(C)[C@H]2[C@H](CC(=O)N3CCC[C@H]3CO)O[C@@]3(C(=O)N(Cc4cccc(N5CCOC5=O)c4)c4ccccc43)[C@@H]2C)cc1 | 0.0063 |
| COCC(=C=CC[C@H](O)c1cccc(OCCO)c1)CCO | -0.33 |
| C=CCC(OC(C)=O)[C@@H]1[C@@H](N(Cc2ccc(-c3cccc(C(F)(F)F)c3)o2)C(=O)c2cccc3ccccc23)c2cc(OCCCO)ccc2N1C(=O)Cc1ccc2ccccc2c1 (stereo partly specified) | -0.253 |
| COCCOC(=O)N1C(=O)[C@@]2(c3ccccc31)[C@H](C(=O)N1CCCCCCC1)[C@H]1C(=O)O[C@H](c3ccccc3)[C@H](c3ccccc3)N1[C@@H]2c1ccc(OCCO)cc1 | 4.29 |
